Results from PubChem BioAssay AID488862 (Broad Institute, 2010).
About 1,200 (0.35%) of roughly 340,000 compounds were called active. No stated cut-off is given here; in the data, active means inhibition above about 52%; inactive means the rest. The full list was thinned out, with actives kept by preference.

Experiment: inhibition of PrP 5' UTR reporter expression (AID 488862); further: 0 = median of the neutral control wells
Conditions: cell-based PrP 5' UTR mRNA reporter, plate reader; hits give high values; concentration not given here

Compound	inhibition
C/C(=N\NC(=O)c1ccc2ccccc2c1)c1cccnc1	-12.7% (inactive)
O=C1/C(=C/c2ccc(F)cc2)SC(=S)N1CCCC(=O)N1CCCCC1CCO (configuration not stated)	-14.7% (inactive)
CC(C)(C)c1ccc(/C=C2\SC(=O)N=C2N)cc1	36.2% (inactive)
COc1cc(SC)ccc1C(=O)Nc1nc(C)cs1	87% (active)
C/C(=C(\C#N)C(=O)NCCCN1CCOCC1)N(C)C	-31.6% (inactive)
CC(=NCc1ccco1)c1c(C(F)(F)F)[nH]n(-c2nc3ccccc3s2)c1=O	0.0675% (inactive)
O=C(C1=C[C@H](c2coc3ccccc3c2=O)C[C@H](OCc2ccc(CO)cc2)O1)N1CCN(Cc2ccccc2)CC1	81.9% (active)
Cc1noc(C)c1COC(=O)Cn1c(C)nc2ccccc21	-15.5% (inactive)
COC(=O)Cc1[nH]n(-c2nc3ccccc3s2)c(=O)c1C(C)=Nc1ccc(OC)cc1	80.1% (active)
O=C(CSC1c2ccccc2-c2ccccc21)N/N=C/c1ccccc1	9.76% (inactive)
Cc1nonc1C(=O)N/N=C/c1ccc(O)cc1	-28.8% (inactive)
CCCS(=O)(=O)N1CCN(C(=O)c2cccs2)CC1	-11% (inactive)
O=C(CSCc1ccccc1)N1CCc2ccccc21	-80.4% (inactive)
C/C(CC(=O)Nc1ccc(C)cc1C)=N\NC(=O)C(C)C	-21% (inactive)
CNC(=S)N1CCN(c2ccccn2)CC1	2.28% (inactive)
COC(=O)C1C(=O)c2c([nH]c(C(=O)OCCSC)c2C)CC1C (configuration not stated)	-51.7% (inactive)
Nc1ccc(OCC(O)C[n+]2ccc(CCS(=O)(=O)[O-])cc2)cc1 (configuration not stated)	78.9% (active)
Cn1c(=S)sc2ccc3ccccc3c21	-8.89% (inactive)
CN(c1ccc2nc3ccccc3c(=O)n2n1)C1CCCCC1	78.1% (active)
O=C1/C(=C\c2ccc([N+](=O)[O-])cc2)CS(=O)(=O)C/C1=C/c1ccc([N+](=O)[O-])cc1	71.1% (active)
CCOC(=O)c1cc2sccc2n1Cc1ccc(C#N)cc1	-13.3% (inactive)
Cn1c(SCC(=O)NC2CCCCC2)nnc1-c1cc2ccccc2o1	-18.5% (inactive)
O=C(Nc1ccc([N+](=O)[O-])cc1)OCCc1ccccn1	-55.9% (inactive)
Cc1ccc(N(C(=O)C(F)(F)F)C(C(=O)NC2CCCCC2)c2ccncc2)cc1C (configuration not stated)	-20.4% (inactive)

Compound	inhibition
CCOC(=O)c1c(/N=C/c2cc(C)ccc2O)sc2c1CCC2	-12.5% (inactive)
COc1ccc(NS(=O)(=O)c2ccc3oc(SCC(N)=O)nc3c2)cc1	-11.7% (inactive)
COc1cccc2c1OCC1COc3c(c(=O)n(C)c(=O)n3C)C21 (configuration not stated)	-23.4% (inactive)
Clc1ccc2nc3c(c(-c4ccccc4)c2c1)CNCC3	-16% (inactive)
CC(NC(=O)c1cccc2ccccc12)c1ccc2c(c1)CCCC2 (configuration not stated)	-15.9% (inactive)
Oc1ccccc1N1CCN(C(=S)NCc2ccccc2)CC1	-14.6% (inactive)
CC(=NCc1ccc2c(c1)OCO2)C1=C(O)c2ccccc2C1=O	1.49% (inactive)
O=C(C1=C[C@H](c2ccc(C(F)(F)F)cc2)C[C@H](OCc2ccc(CO)cc2)O1)N1CCN(Cc2ccccc2)CC1	-14.3% (inactive)
COc1ccc(NC(=O)c2cc3nc(-c4ccccc4)cc(C)n3n2)cc1OC	-26.9% (inactive)
CC(=O)N1CCc2cc(S(=O)(=O)Nc3ccccc3N3CCN(C)CC3)ccc21	-36.7% (inactive)
COc1ccc(C(=O)Nc2cccc(NC(=O)c3ccc(OC)cc3OC)n2)c(OC)c1	-7.03% (inactive)
CCOc1ccc(CN(Cc2ccco2)C(c2cccs2)c2nnnn2C(C)(C)C)cc1 (configuration not stated)	-13.3% (inactive)
O=c1oc2ccccc2cc1-c1cn(-c2ccccc2)c(=S)[nH]1	65.9% (active)
CS(=O)(=O)N(CC(=O)N1CCCCCC1)c1cccc(Cl)c1Cl	-24.3% (inactive)
NC(N)=Nc1nc(-c2ccccc2)c2cc(Cl)ccc2n1	-17.4% (inactive)
COc1ccc(C(C)=O)cc1CSc1nc2nc(C)cc(C)n2n1	3.27% (inactive)
CN(C)CCN(C(=O)C1CCCCC1)c1nc2cc3c(cc2s1)OCO3	-8.29% (inactive)
COc1ccc(OC)c(-c2csc(-c3cccs3)n2)c1	4.49% (inactive)
O=C(CSc1ncnc2sccc12)N1CCN(C(=O)c2cccs2)CC1	87.3% (active)
O=C(C1=C[C@H](c2coc3ccccc3c2=O)C[C@H](OCc2ccc(CO)cc2)O1)N1CCOCC1	-9.97% (inactive)
CCn1c(=O)c(=O)[nH]c2c(=O)oc3ccc(S(=O)(=O)Nc4ccc(OC)cc4)cc3c21	69% (active)
Cc1ccc(OCCOCCOc2ccc(Br)cc2/C=N\NC(=O)c2ccncc2)cc1	-18.1% (inactive)
NC(=O)c1ccc(NC(=O)COC(=O)c2ccc([N+](=O)[O-])cc2)cc1	61.8% (active)
